# Measured values taken from PubChem BioAssay AID540332 (The Scripps Research Institute Molecular Screening Center, 2011).
# Values without a mark were called inactive. The rule behind the calls is not given here.
# Test system: Potassium Channel KATP
# Assay: selectivity profile across receptors and CYP450s – biochemical, Ricerca HitProfilingScreen, CYP450, set 2, selectivity assay for S1P4 agonist project, profiling panel (AID 540332)
# Conditions: at 30 µM; active compounds read high
smiles,measurement,value
COCCN=C1S/C(=C\c2cc(C)n(-c3ccc(F)cc3F)c2C)C(=O)N1C,inhibition,-5%
